Screening data: PubChem, National Center for Advancing Translational Sciences (NCATS)
HT1080 IDH1KD tx: kills HT-1080 cells with IDH1 knockdown | HT-1080 IDH1 knockdown viability, ATP luminescence, 48 h | 360,000 compounds, 2% hits | Potency, µM (highest dose often 46.1 µM), for the others: top-dose activity, negative = toxicity, hits mostly cytotoxic;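 also: potency is read from the fitted curve at half-maximal effect; 0% = DMSO wells and -100% = cell-free medium wells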
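Assay cells: HT-1080 with IDH1 knockdown, 750 per well, RPMI/5% FBS. Exposure: 48 h at 37 °C following 2 h pre-incubation. Read: CellTiter-Glo luminescence; fitted concentration-response, curve class assigned.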
TDP1 cell CPT: growth inhibition of DT40 Tdp1-/-;hTDP1 cells with camptothecin (screen for TDP1 inhibitors). Potency, µM (titrated, usually from 46.2 µM), for inactives: top-dose activity change, negative = growth inhibition, hits mostly inhibitors. 420,000 compounds, 12% hits. AID 686979. chicken DT40 Tdp1-/-;hTDP1 cells + 20 nM CPT, ATP luminescence, 48 h; also: potency is read from the fitted curve at half-maximal effect; nearly all actives have a fitted effect of over 55% in size
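Chicken DT40 Tdp1-/- cells stably complemented with human TDP1 were seeded at 400 cells/well in medium containing 20 nM camptothecin, exposed to pin-transferred compounds, and grown at 37 °C for at least 48 hr. Viability was read as ATP luminescence.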
HT1080-NT tox: kills 2HG-producing HT-1080-NT fibrosarcoma cells; 360,000 compounds, 1.6% hits; AID 686970; HT-1080-NT fibrosarcoma viability, CellTiter-Glo ATP luminescence, 48 h; Potency, µM (series often up to 46.1 µM), for inactives: at the top dose activity, negative = less viability, most hits filed as cytotoxic;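 also: NT is the 2HG producing partner of a matched IDH1 knockdown line; potency is read from the fitted curve at half-maximal effect; 0% = DMSO-treated cells and -100% = media-only wells without cells; nearly all actives have a fitted effect of over 55% in size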
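Luminescent CellTiter-Glo readout after 48 hours of compound exposure at 37 degrees C defined viability of HT-1080-NT cells. Activity was normalized to DMSO wells and cell-free media wells; concentration-response curves were fitted and assigned curve classes.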
ELG1 DNA repair: blocks ELG1-dependent DNA repair in HEK293T cells; HEK293T ELG1-luciferase reporter, luminescence, 16 h; DNA damage induced by 5-fluorouridine; Potency, µM (doses to about 46.1 µM), inactives show at the top dose activity change, negative = inhibition, hits mostly inhibitors; 330,000 compounds, 2.3% hits; AID 504467; also: potency is read from the fitted curve at half-maximal effect; nearly all actives have a fitted effect of over 55% in size
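Overnight (16 hr) co-exposure of 2,000 cells/well to 5-fluorouridine and compound at 37 °C preceded detection. Luciferase was quantified via ONE-Glo luminescence; loss of signal denotes inhibition.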
TDP1 cell noCPT: qHTS for Inhibitors of human tyrosyl-DNA phosphodiesterase 1 (TDP1): qHTS in cells in absence of CPT | Potency, µM (top dose mostly 46.2 µM), without a hit: at the highest dose activity change, negative = growth inhibition, actives largely listed as inhibitors | 420,000 compounds, 15% hits | DT40 Tdp1-/- hTDP1 cells, no CPT, ATP luminescence, 48 h; also: potency is read from the fitted curve at half-maximal effect; nearly all actives have a fitted effect of over 55% in size
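Growth kinetics read by CellTiter-Glo luminescence after ≥48 hr at 37 °C. Cells: DT40 Tdp1-/- stably carrying human TDP1, 400 per well, compound exposure in the absence of CPT (DMSO vehicle).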
IL1B secr inh: blocks inflammasome-driven IL-1 beta release; THP-1 LPS/ATP IL-1B secretion, AlphaLISA, 16 h; stronger effect = lower value; activity change, % at 57.5 µM; 360,000 compounds, 4.7% hits; AID 743279; in the data active = activity change below about -50%; inconclusive = mostly about -30% to -49%
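THP-1 cells pretreated 1 hr with compounds (up to 57.5 uM final), then stimulated with LPS (250 ng/mL final) plus ATP (1.25 mM final); secreted IL-1B measured by AlphaLISA after 16 hr, decreased signal indicating inhibition.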
An asterisk follows results filed as active; ? = inconclusive; nt = no result given; ! = not active in a repeat; [ ] = dose if it differs, or a comment. Shown are actives, neighbours in structure and some others; about 19% of the full set was active somewhere. Unless noted, calls follow the shape of the dose curve; as a rule, active = well fitted curve in the direction sought with a large enough effect; inconclusive = small, poorly fitted or top-dose-only effect, or another doubt; inactive = no such curve, though single readings can be large; an effect the other way counts as inactive or inconclusive. Unless noted, % is scaled to controls: 0 for no effect and ±100 for the full control effect.

SMILES	HT1080 IDH1KD tx	TDP1 cell CPT	HT1080-NT tox	ELG1 DNA repair	TDP1 cell noCPT	IL1B secr inh
Cc1ccc(Cl)c(OC(=O)c2nn(C(C)C)c(=O)c3ccccc23)c1	-12%	?	-12%	-2%	-25%	60
CC(=O)c1c2c3c(cccc3n(C)c1=O)C(=O)c1ccccc1-2	-1%	0%	-1%	-9%	-6%	10
O=c1cc[nH]c2cccc(Cc3ccccc3)c12	-14%	?	-10%	-11%	13µM*	-9
Cc1ccc(OCCCSc2nc(-c3ccc(C(C)(C)C)cc3)nc3cc(=O)[nH]n23)cc1C	nt	?	nt	nt	26µM*	nt
CCCCN1C(=O)C(NC(=O)c2ccc(C(C)(C)C)cc2)(C(F)(F)F)C(C(=O)OC)=C1C (stereo not drawn)	nt	?	nt	nt	23µM*	nt
COCCn1c(SCC(=O)c2c[nH]c3ccccc23)nc2cc(C(=O)NCC(C)C)ccc2c1=O	nt	?	nt	nt	-19%	nt
COc1ccc2cc(CN(Cc3ccco3)Cc3nnnn3C3CCCCC3)c(=O)[nH]c2c1	?	26µM*	?	0%	?	-51*
Cc1ccc(-c2nn(CC(=O)NC3CCCCC3)c3c2cnc2ccc(F)cc23)cc1C	nt	-12%	nt	nt	-11%	nt
Oc1ccc(N=Nc2c(O)ccc3ccccc23)cc1	?	18µM*	11µM*	20%	?	-51*
N#C/C(=C\c1c(F)cccc1Cl)C(=O)NC1CC1	-12%	?	-22%	-15%	?	-74*
O=C(CCS(=O)(=O)c1cc(Br)cc2c1N(C(=O)C1CC1)CC2)NCc1ccccc1Cl	nt	1%	nt	nt	-16%	nt
N#C/C(=C/c1ccc(-c2ccc(S(=O)(=O)N3CCOCC3)cc2)o1)C(=O)NC1CC1	-7%	-107%	-21%	nt	15µM*	?
COc1ccccc1-c1c(C)nn2c(N)c(-c3ccccc3)cnc12	-22%	6.5µM*	-13%	?	5.8µM*	-74*
O=C(N/N=C/c1ccc(Br)cc1)c1ccccc1-n1cccc1	11µM*	?	?	-16%	16µM*	32
NS(=O)(=O)c1cccc(NC(=O)COC(=O)CCCc2c[nH]c3ccccc23)c1	2%	-1%	-2%	-8%	2%	18
CC(=O)N1c2ccc(S(=O)(=O)NCCC(=O)Nc3ccc(C)cc3Br)cc2CC1C (stereo not drawn)	nt	12µM*	nt	nt	9.2µM*	nt
CCc1cccc(NC(=O)CN2C(=O)COc3ccc(S(=O)(=O)N4CCC(C)CC4)cc32)c1	nt	-11%	nt	nt	-15%	nt
O=C(O)COc1ccccc1/C=N/NC(=O)c1ccc2c(c1)OCCO2	2%	3%	3%	23%	8%	6
O=S(=O)(c1ccc(F)cc1)c1snnc1-c1ccccc1	?	4.1µM*	6.5µM*	-13%	2.9µM*	-100*
O=C(NC1CCCCC1)N1CCc2ccccc2C1	-4%	-11%	-3%	-5%	-18%	-79*
CCSc1nnc2c(n1)[nH]c1c(C)cccc12	?	13µM*	?	-7%	13µM*	-30
Cc1ccc(C(=O)Nc2nc(COc3ccccc3)cs2)s1	?	?	?	nt	?	-87*
CCCc1ccc2oc(C(=O)N(Cc3nccn3C)C(C)C)c(C)c2c1	1%	5.2µM*	-6%	0%	2.1µM*	-7
COc1cc(-c2nc3ccccn3c2NCC2CCCO2)ccc1O (stereo not drawn)	-6%	?	6%	0%	?	-3
O=C(Nc1ccc(Nc2ccccc2)cc1)c1ccc(Cl)cc1Cl	?	15µM*	-13%	nt	?	?
SMILES	HT1080 IDH1KD tx	TDP1 cell CPT	HT1080-NT tox	ELG1 DNA repair	TDP1 cell noCPT	IL1B secr inh
COc1ccc(CCNC(=O)CCn2c(=O)c3ccccc3n(Cc3cc(C)ccc3C)c2=O)cc1OC	nt	-12%	nt	nt	-25%	nt
CCOc1ccccc1N1CCN(C(=O)c2csc(C)c2CC)CC1	1%	?	3%	?	21µM*	?
CSc1ccccc1NC(=O)COC(=O)c1ccc(O)cc1	1%	-21%	0%	26%	?	36
Cc1c(Cl)cccc1NC(=O)Cn1c(=O)cc(C)c2c(C)nn(-c3cccc(F)c3)c21	nt	0%	nt	nt	-20%	nt
CC1=CC(C)(C)NC(=S)N1c1ccc2ccccc2c1	7.1µM*!	?	5.6µM*	-6%	?	11
CC1=C(C(=O)N2CCCCCC2)CC(CC(=O)NCCc2ccccn2)C(=O)N1Cc1ccc(F)cc1 (stereo not drawn)	8%	-25%	14%	nt	?	20
CCN1CCN(C(CNS(=O)(=O)c2ccccc2)c2ccccc2)CC1 (stereo not drawn)	-14%	-9%	0%	4%	10%	-29
C=C1C[C@@]23CCC4[C@@](C)(CCC[C@@]4(C)C(=O)OC)C2CC[C@]1(OC(C)=O)C3 (stereo partly drawn)	0%	18µM*	-1%	1%	?	24
C#CCOCCOCCOCCNc1nc(N2CCN(C(=O)CCCCCCCCCCNC(=O)[C@H](CO)n3cc(CCCSC)nn3)CC2)nc(N2CCN(C(=O)CCCCCCCCCCNC(=O)[C@H](CCCN=C(N)N)n3cc(C[C@@H](C)CC)nn3)CC2)n1	?	?	?	-21%	23µM*	-103*
COc1ccccc1NC(=O)CCc1c(C)nc2c(-c3ccc(F)cc3)c(C)nn2c1C	3%	15µM*	-19%	?	?	-2
CN(CC(=O)Nc1ncn[nH]1)S(=O)(=O)c1ccc(Br)cc1	16%	4%	3%	-6%	-5%	5
CCOc1ccc(CNC(=O)Cn2nc(C)c3sc4ccccc4c3c2=O)cc1	nt	1%	nt	nt	0%	nt
O=C(Nc1ccc(Nc2ccccc2)cc1)c1ccc(Cl)cc1	-25%	18µM*	-8%	nt	13µM*	-62*
O=C(Nc1ccc(S(=O)(=O)N2CCOCC2)cc1)c1ccc([N+](=O)[O-])o1	8.2µM*	1µM*	18µM*	?	2.6µM*	-100*
COC(=O)C1CCN(C(=O)c2sc3nc(-c4ccc(F)cc4)cn3c2C)CC1	8%	?	11%	?	?	35
O=C(CSc1nc(-c2ccc(F)cc2)[nH]c1-c1ccc(F)cc1)Nc1ccc2c(c1)OCO2	nt	16µM*	nt	nt	23µM*	nt
